Source: PubChem (Sanford-Burnham Center for Chemical Genomics)
An excerpt weighted towards active compounds, which were near 31% of everything screened.
CYP2C19 inh = blocks human cytochrome P450 2C19; CYP2C19 Supersomes, luciferin-H EGE luminescence, 30 min; P33261; inhibition, % at 5 µM; AID 778; 96,000 tested, 21% active;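 active means CYP2C19 inhibition above a set limit at 5 µM in the primary screen, cut at about 50% in these data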;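 further: plate controls were negative control wells for no effect and 2.5 mM tranylcypromine positive control for full effect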
Target sequence (P33261 whole entry, looked up): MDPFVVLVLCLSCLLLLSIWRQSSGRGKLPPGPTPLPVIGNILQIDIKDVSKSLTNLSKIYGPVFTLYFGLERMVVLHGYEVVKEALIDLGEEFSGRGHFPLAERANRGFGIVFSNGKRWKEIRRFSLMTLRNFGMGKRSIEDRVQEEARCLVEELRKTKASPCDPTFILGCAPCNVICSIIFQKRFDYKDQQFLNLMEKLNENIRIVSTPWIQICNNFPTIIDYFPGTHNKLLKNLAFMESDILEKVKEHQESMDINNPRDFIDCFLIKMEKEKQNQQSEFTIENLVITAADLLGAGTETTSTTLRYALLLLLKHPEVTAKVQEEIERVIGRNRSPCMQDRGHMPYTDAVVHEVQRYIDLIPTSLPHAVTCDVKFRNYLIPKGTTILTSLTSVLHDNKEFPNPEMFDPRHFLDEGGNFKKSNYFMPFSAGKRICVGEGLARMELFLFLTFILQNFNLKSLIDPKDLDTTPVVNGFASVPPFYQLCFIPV
CYP2C9 inh = inhibitors of human CYP2C9. P11712. CYP2C9 Supersomes, luciferin-H conversion, luminescence. inhibition, % at 5 µM. 96,000 tested, 20% active;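 active means blocking of liver enzyme CYP2C9 beyond about 50% at 5 µM, limit read from the data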
CYP2C19 activ = cytochrome P450 2C19 (human) activation. P33261. recombinant CYP2C19, luciferin-H EGE luminescence; active compounds read high; 0 = fully inhibited enzyme, 1 = untreated enzyme. activation factor at 5 µM. 96,000 tested, under 10 active. AID 1025;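 active means activation factor of at least 2 at 5 µM in the primary screen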;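 further: 0 = wells with 2.5 mM tranylcypromine and 1 = vehicle-only wells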
CYP2C9 act = CYP2C9 (human) activation | activation factor at 5 µM | AID 1024 | 96,000 tested, 1.4% active | P11712 | recombinant CYP2C9, luciferin-H conversion, luminescence; active compounds read high; factor 1 = untreated enzyme, 0 = blocked;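 active means activation factor of 2 or more for CYP2C9 at a 5 µM dose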;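 further: 0 = sulfaphenazole-blocked wells and 1 = vehicle-only wells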
Numbers without * were called inactive.

SMILES	CYP2C19 inh	CYP2C9 inh	CYP2C19 activ	CYP2C9 act
CN(Cc1ccccc1)S(=O)(=O)c1ccc(S(=O)(=O)N(Cc2ccc(F)cc2)C2CCCC2)cc1	-6	58*	1.1	0.4
Brc1ccc(-c2nn3c(Cc4ccccc4)nnc3s2)o1	68*	13	0.3	0.9
CCC(CC)C1C(C#N)=C(N)Oc2n[nH]c(-c3ccccc3)c21 (stereo unspecified)	57*	-22	0.4	1.2
CC(C)(C)NC(=O)NC(=O)CN1CCN(c2ncc(C(F)(F)F)cc2Cl)CC1	26	23	0.7	0.8
Cc1ccc(N2Cc3ccccc3OC(C)C2=O)cc1 (stereo unspecified)	100*	85*	0	0.2
CCOc1ccc(C(C)=O)cc1Cn1nc(C(=O)O)c2ccccc2c1=O	2	5	1	0.9
O=C(O)c1ccc(Cl)c(S(=O)(=O)NCC2CCCO2)c1 (stereo unspecified)	-7	-11	1.1	1.1
O=C(CN1C(=O)c2cccc3cccc1c23)NCC1CCCO1 (stereo unspecified)	0	-253	1	3.5*
CC(C)NC(=S)N/N=C/c1cccs1	82*	37	0.2	0.6
CC(=O)N1CCC(N(C(=O)Nc2c(F)cccc2F)C(C)C)CC1	-16	-14	1.2	1.1
COCCSc1nc2c(c(=O)[nH]c(=O)n2C)n1CCC(C)C	-5	33	1	0.7
N#Cc1c(N)n[nH]c1CCCN	-10	14	1.1	0.9
COC(=O)c1cc(NC(=O)C2COc3ccccc3O2)cc(C(=O)OC)c1 (stereo unspecified)	63*	73*	0.4	0.3
CCn1nc(C(=O)OC(C(=O)c2c[nH]c3ccccc23)c2ccccc2)c2ccccc2c1=O (stereo unspecified)	34	74*	0.7	0.3
O=C(NCCSCc1ccco1)Nc1cccc(Cl)c1	64*	33	0.4	0.7
Cc1ccc2[nH]c(C(=O)O)c(NC(=O)CN3CCN(c4cccc(C)c4C)CC3)c2c1	34	83*	0.7	0.2
COc1ccc(C(=O)Nc2ccc(S(=O)(=O)NC(C)=O)cc2)cc1	-14	-6	1.1	1.1
CCN(CCCNC(=O)CC(C(=O)N1CCc2ccccc21)n1ccnc1)c1ccccc1 (stereo unspecified)	94*	32	0.1	0.7
CCOC(=O)Cn1c(S(=O)(=O)Cc2cccc(F)c2)nc(-c2ccccc2)c1-c1ccccc1	14	30	0.9	0.7
Cc1cc(C(=O)CN2C(=O)NC(c3ccccc3)(c3ccccc3)C2=O)c(C)n1Cc1ccco1	16	62*	0.8	0.4
Cc1cc(C)c(C)c(C(=O)CSc2nnc(C)c(=O)[nH]2)c1C	8	94*	0.9	0.1
CCCCCCc1cc2cc(-c3nnc(-c4ccccc4OC)o3)c(=O)oc2cc1O	48	97*	0.5	0
O=C(NC1CCCCC1)C1CC=CCC1C(=O)OCC(Cl)=C(Cl)Cl (stereo unspecified)	17	34	0.8	0.7
CCOC(=O)C1CCN(C(c2ccc(OC)c(OC)c2)c2sc3nc(C)nn3c2O)CC1 (stereo unspecified)	11	7	0.9	0.9
CCCCNC(=O)/C=C/c1ccc(OC)c(Br)c1	41	-56	0.6	1.6
SMILES	CYP2C19 inh	CYP2C9 inh	CYP2C19 activ	CYP2C9 act
CCOC(=O)c1cnc(SCC(=O)Nc2nc(C)c(C)s2)nc1N	51*	91*	0.5	0.1
COc1cccc(CNC(=O)C2CCCN(S(=O)(=O)c3c(C)[nH]c(=O)[nH]c3=O)C2)c1 (stereo unspecified)	-3	2	1	1
COc1ccc(N2CCN(Cc3cc4c(cc3O)CCC4)CC2)cc1	24	92*	0.8	0.1
CC1Cc2ccccc2N1C(=O)c1cnsn1 (stereo unspecified)	18	-7	0.8	1.1
COc1ccc(S(=O)(=O)Cc2ccc(C(=O)N3CCN(c4cccc(C)c4C)CC3)o2)cc1	56*	76*	0.4	0.2
COC(=O)Cn1c(CCS(=O)(=O)c2ccc(Cl)cc2)nc2ccccc21	25	10	0.8	0.9
COC(=O)C1=C(C(C)=O)C(c2ccc(C(=O)OC)cc2)n2nnnc2N1 (stereo unspecified)	12	83*	0.9	0.2
Cc1ccccc1-c1noc(C2CCCCC2)n1	4	7	1	0.9
COc1ccc(S(=O)(=O)n2oc(=O)cc2-c2ccccc2)cc1OC	97*	-91	0	1.9
CCN(CCCNC(=O)C1CCN(S(=O)(=O)c2cccc3nonc23)CC1)Cc1ccccc1	-6	-6	1.1	1.1
CCOC(=O)c1c(C)[nH]c(C(=O)COC(=O)C2CC(=O)N(Cc3ccccc3)C2)c1C (stereo unspecified)	42	42	0.6	0.6
